The list is not random: actives were taken first. Their share in the collection is about 2.4%.
SENP6 block = blocks the human protease SENP6; Q9GZR1; Recombinant SENP6 catalytic domain, aminoluciferin luminescence; inhibition, % at 10 µM; 1.8% of 330,000 active; AID 2599;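 active = inhibition above about 50% at the single tested dose, limit read from the data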;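 note: plate controls were DMSO wells with enzyme for no effect and DMSO wells lacking enzyme for full effect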
Target sequence (Q9GZR1 628-1112 limits assumed): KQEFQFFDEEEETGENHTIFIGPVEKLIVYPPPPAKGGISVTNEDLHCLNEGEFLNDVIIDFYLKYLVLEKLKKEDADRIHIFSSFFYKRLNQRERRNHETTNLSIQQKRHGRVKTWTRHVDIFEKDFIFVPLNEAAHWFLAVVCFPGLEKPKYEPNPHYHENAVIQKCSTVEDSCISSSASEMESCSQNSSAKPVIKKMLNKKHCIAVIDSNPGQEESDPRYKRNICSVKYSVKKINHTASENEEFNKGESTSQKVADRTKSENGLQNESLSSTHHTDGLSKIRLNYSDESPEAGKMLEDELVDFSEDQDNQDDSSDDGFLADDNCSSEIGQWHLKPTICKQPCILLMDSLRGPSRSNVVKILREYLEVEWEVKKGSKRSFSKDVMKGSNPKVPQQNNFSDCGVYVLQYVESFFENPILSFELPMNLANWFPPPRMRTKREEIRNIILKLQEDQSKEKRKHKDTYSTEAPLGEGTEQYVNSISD
SENP7 inh = blocks the human protease SENP7. recombinant SENP7, Z-RLRGG-aminoluciferin luminescence, 40 min. 1.5% of 330,000 active. inhibition, % at 5 µM. AID 434973. Q9BQF6;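 active = inhibition above about 50% at the single test dose, limit read from the data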;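 note: plate controls were DMSO with enzyme for no effect and no enzyme buffer wells for full effect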
SENP8 block-1 = blocks human SENP8 cleavage of Nedd8 substrate; Q96LD8; 0.64% of 360,000 active; recombinant SENP8, Nedd8 substrate fluorescence; inhibition, % at 20 µM; in the data active = inhibition mostly above about 40%, no sharp cut-off; inactive = mostly below about 27%
SENP8 block-2 = inhibitors of human SENP8 protease. Q96LD8. inhibition, % at 10 µM. 1.2% of 330,000 active. AID 2540. purified SENP8, Z-RLRGG-aminoluciferin cleavage, luminescence; in the data active = inhibition above about 50%
Platelet DG rel = modulates dense granule release in human platelets | human platelet-rich plasma, SFLLRN dense granule ATP release, luminescence | inhibition, %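 (compounds screened at 7.5 µM in platelet-rich plasma)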 | 0.22% of 300,000 active;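 active = mean replicate score, as percent of positive control, at or above 50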
SENP8 confirm = confirmation of human SENP8 protease inhibitors | 40% of 6,200 active | Recombinant SENP8, Z-RLRGG-aminoluciferin luminescence, 60 min | AID 488912 | inhibition, % at 12.5 µM | shares compounds with SENP7 inh;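 active = mean inhibition across replicates above about 50%, limit read from the data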
SENP6 confirm = human SENP6 inhibition, confirmed | AID 488915 | recombinant SENP6, Z-RLRGG-aminoluciferin luminescence | inhibition, % at 12.5 µM | 58% of 6,200 active | shares compounds with SENP7 inh
SENP7 conf = human SENP7 inhibition, confirmed; 69% of 6,200 active; recombinant SENP7, Z-RLRGG-aminoluciferin luminescence, 40 min; inhibition, % at 12.5 µM; AID 488917; shares compounds with SENP7 inh
Casp3 SENP sel = caspase-3 inhibition (SENP selectivity assay); inhibition, % at 12.5 µM; 60% of 6,200 active; shares compounds with SENP7 inh; purified caspase-3, Z-DEVD-aminoluciferin luminescence, 60 min;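 active = mean inhibition above about 50%, limit read from the data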;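 note: plate controls were enzyme with DMSO for no effect and wells without caspase-3 for full effect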
Luc interf = luminescence interference (SENP counter-screen); shares compounds with SENP7 inh; Pre-incubated SENP8/Z-RLRGG-aminoluciferin, luciferase luminescence interference; inhibition, % at 12.5 µM; 39% of 6,200 active;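 active = mean inhibition above about 50% when retested at one dose, limit read from the data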;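 note: plate controls were DMSO wells with completed reaction for no effect and substrate without enzyme for full effect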
Active calls of the source: *; i = inactive; x = no result given.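 Rule for the calls, unless noted: active = mean inhibition above about 50% in the one-dose retest (limit read from the data); inactive = the rest.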

SMILES	SENP6 block	SENP7 inh	SENP8 block-1	SENP8 block-2	Platelet DG rel	SENP8 confirm	SENP6 confirm	SENP7 conf	Casp3 SENP sel	Luc interf
CCN1C[C@@H]2[C@@H]3C(=O)N(Cc4ccccc4)C(=O)[C@@H]3[C@](Cc3ccccc3)(C1=O)N2C(=O)c1ccc(C)cc1	x	x	4	x	x	x	x	x	x	x
CCOC(=O)C1=C(C)NC(C)=C(C(=O)OCC)C1C(=O)OCC(=O)NCc1ccco1	10	-4	i	12	x	x	x	x	x	x
Cc1ccc(C(=O)Nc2ccc3c(c2)OCO3)cc1S(=O)(=O)N1CCCC1	-20	-10	21	-9	0	x	x	x	x	x
c1c2c(cc3sc(N4CCOCC4)nc13)OCO2	60*	89*	-2	76*	23	85*	86*	99*	95*	88*
Cc1ccc(SC2=C(Sc3ccc(C)cc3)C(=O)c3ccccc3C2=O)cc1	62*	12	-93	40	-2	10	11	16	11	5
CCN(CC(=O)NCc1cccs1)C(=O)c1cccc(S(=O)(=O)Nc2ccc(OC)cc2)c1	-18	7	5	-6	-3	x	x	x	x	x
FC(F)Oc1ccc(C2N=C(c3ccccc3)NO2)cc1 (stereo not given)	62*	2	-20	54*	5	17	28	24	18	14
C=CCNc1nc(-c2ccc([N+](=O)[O-])cc2)cs1	15	8	20	0	0	x	x	x	x	x
COC(=O)c1ccc(CC(=O)c2nc3ccccc3s2)cc1	92*	4	30	79*	2	6	17	16	4	1
O=C(Nc1cccc([N+](=O)[O-])c1)c1ccc2c(c1)OCCO2	72*	75*	8	63*	-10	68*	70*	93*	72*	80*
COc1ccc(-c2csc(Nc3cccc(C)n3)n2)cc1	90*	81*	8	88*	2	6	81*	96*	54*	8
CC(C)Oc1cccc(C(=O)Nc2ccc(CN3CCOCC3)cc2)c1	-12	6	10	-1	-1	x	x	x	x	x
COc1cccc(-c2noc(-c3cccnc3)n2)c1	81*	79*	6	58*	12	26	68*	91*	84*	52*
CC(C)Cc1cc(C(=O)Nc2cccc(O)c2)no1	93*	92*	2	86*	43	91*	91*	99*	92*	75*
CN(C)c1ccc(CCc2ccc(N)cc2)cc1	-8	11	-460	-5	12	x	x	x	x	x
O=C(O)c1csc(-c2cccs2)n1	-8	-4	-8	57*	0	2	2	2	-2	-1
Oc1[nH]c2ccccc2c1N=Nc1nc2ccccc2s1	72*	89*	29	55*	2	40	32	51*	36	43
CC(C)(C)NC(=O)COc1ccc(-c2ccccc2)cc1	51*	32	14	-1	2	36	28	62*	31	21
C/C(=N\NC(=O)c1cccc(C)c1)c1ccc(N2CCOCC2)cc1	12	15	-60	-1	5	x	x	x	x	x
O=C(O)c1cnc2ccccc2n1	3	-7	9	0	-4	x	x	x	x	x
Cn1cccc1C(=O)C(=O)Nc1ccccc1C(F)(F)F	-6	-12	11	-16	-6	x	x	x	x	x
COc1cccc(/C=N/N2CCOCC2)c1O	28	29	8	6	10	x	x	x	x	x
COc1cc(CNc2ccc(O)cc2)cc(Br)c1OCc1ccccc1F	23	60*	19	-5	7	1	4	-3	-2	1
COc1ccc2c(=O)c(-c3ccc4c(c3)OCO4)coc2c1	88*	96*	15	84*	7	56*	87*	64*	77*	16
O=C(Nc1sc2c(c1C(=O)O)CCCCC2)c1ccccc1F	96*	86*	-87	94*	-6	97*	98*	102*	95*	80*
SMILES	SENP6 block	SENP7 inh	SENP8 block-1	SENP8 block-2	Platelet DG rel	SENP8 confirm	SENP6 confirm	SENP7 conf	Casp3 SENP sel	Luc interf
O=C(NCc1ccccn1)c1ccc(Cl)c(S(=O)(=O)N2CCOCC2)c1	-4	-4	1	-3	1	x	x	x	x	x
CCN(CC)c1cc(Cl)c2nonc2c1N	44	10	37	17	13	x	x	x	x	x
O=C(Nc1nccs1)c1ccc2c(c1)OCO2	63*	48	6	44	18	-5	8	68*	67*	0
Oc1ccccc1-c1cc(-c2cccc(F)c2)n[nH]1	93*	88*	10	88*	-2	95*	95*	100*	64*	74*
N#CC(C#N)=NNc1ccc([N+](=O)[O-])cc1	81*	44	24	74*	9	11	82*	93*	61*	83*
COc1ccc(NC(=O)c2cccc(NC(=O)c3ccccc3)c2)cc1	10	10	7	5	-4	x	x	x	x	x
N#CC1(c2ccc(NC(=O)c3ccccc3F)cc2)CCCC1	84*	76*	17	76*	6	80*	77*	93*	74*	64*
COc1ccccc1Nc1nc2nonc2[nH]c1=O	-9	-12	-2	-23	2	x	x	x	x	x
CC(C)C(=O)Nc1cccc(COc2ccc(CN(CCc3ccccc3)C(=O)OC(C)(C)C)cc2)c1	x	x	12	x	x	x	x	x	x	x
O=C(NCc1ccccc1)c1c(F)c(F)c(F)c(F)c1F	-1	9	16	52*	x	-3	0	-5	-1	-3
CSc1nsc(/C=C/Nc2ccc(Cl)cc2)c1C#N	55*	7	-220	23	-4	-11	-5	2	2	-2
N#CC1=C2C=Cc3ccccc3N2CCCC1=O	52*	49	-18	14	0	36	36	76*	68*	9
COc1cc(/C=N/NC(=O)c2cccc([N+](=O)[O-])c2)cc(OC)c1O	-2	5	12	0	12	x	x	x	x	x
CC(CCc1ccccc1)NC(=O)CN1CCN(c2ccccc2)CC1 (stereo not given)	-2	-5	4	-9	-12	x	x	x	x	x
O=c1[nH][nH]c2ccccc2c1=O	-16	-7	9	-4	0	x	x	x	x	x
Cc1ccc(C)c(N=Nc2nc3ccccc3n2C)c1	79*	87*	21	65*	21	90*	84*	100*	63*	94*

Source: PubChem BioAssay (several laboratories)
